Measurements as given in PubChem BioAssay AID463173 (ICCB-Longwood Screening Facility, Harvard Medical School, 2010).
Values joined by “and” are separate entries in the source; they are usually repeats but may differ in a detail not shown here. Equal values may be shown once. The campaign covered roughly 52,000 compounds. About 4,300 (8.3%) were called active. Cut-off read from the data, not from the text of the source: active = survival mostly below about 52% (no sharp cut-off); inactive = mostly above about 56%. The sample as a whole holds a higher share of actives than the screen did. More than one record can exist for a structure, and the calls need not agree.

System: DeltatarO mutant
Experiment: S. aureus survival, RN4220 and DeltatarO strains – OD600, teichoic acid synthesis inhibitors, primary screen (AID 463173)
Conditions: S. aureus RN4220 wild type/DeltatarO growth, OD600, 18 h, stronger effect = lower value, screened at 18.75 µg/mL (by protocol)

SMILES	survival
COc1ccc(Cl)cc1NC(=O)C1CCN(S(=O)(=O)c2ccc3c(c2)CC(C)N3C(C)=O)CC1 (stereo unspecified)	92% (inactive)
O=S(=O)(NCc1csc(-c2ccccc2)n1)c1cccc(F)c1	79% (inactive)
CCc1ccc(-n2c(=O)c3c(C)c(C(=O)N(C)C)sc3n(CC(=O)Nc3cc(Cl)ccc3C)c2=O)cc1	131% (inactive)
Cc1cc(C)n(C(C)CC(=O)Nc2cccc(C(F)(F)F)c2)n1 (stereo unspecified)	73% (inactive)
O=C(O)c1ccc(-c2cccc(Cl)c2)o1	67% (inactive)
COc1ccc(C(=O)Nc2cc(-c3nc4ncccc4o3)ccc2C)cc1Br	40% (active)
CCCCCSc1nc2sc3c(c2c(=O)n1-c1ccccc1)CCN(C(C)=O)C3	77% (inactive)
COc1ccc(C)cc1NC(=O)Cc1ccc(NC(=O)N2CCCCc3ccccc32)cc1	67% (inactive)
CCOc1ccccc1CN1CCc2nc(N3CCN(c4ccccc4F)CC3)ncc2C1	-4% (active)
COc1ccc(C)cc1N(CC(=O)N1CCC(C)CC1)S(=O)(=O)c1ccc(C)cc1	55% (active)
Cc1ccc(NCc2nc3ccccc3n2CCOc2ccccc2C)cc1	3% (active)
CCCCOc1nnc(-c2ccc(OCC)cc2)c2ccccc12	-12% (active)
COc1cccc(CSc2nc3n(n2)C(c2cccnc2)C(C(=O)Nc2ccccc2C)=C(C)N3)c1 (stereo unspecified)	74% (inactive)
CCCNC(=O)c1ccc(Cn2c(SCC(N)=O)nc3ccccc3c2=O)cc1	91% (inactive)
CCOc1ccc(C(=O)N2CCc3cc(OC)c(OC)cc3C2COc2ccc3c(C)cc(=O)oc3c2)cc1OCC (stereo unspecified)	57% (inactive)
CCc1ccccc1NC(=O)C(=O)NCC(c1cccnc1)N1CCc2ccccc21 (stereo unspecified)	58% (inactive)
CCOc1ccc(-c2c(C)nn3c(C)c(C(=O)Nc4cccc(Cl)c4C)cnc23)cc1OCC	76% (inactive)
COc1ccc(CNC(=O)c2ccc(-c3nc(CSc4ccc(C)cc4)c(C)o3)cc2)c(OC)c1	6% (active)
Cc1ccc(NC(=O)CN2C(=O)C(C)(C)c3ccccc32)cc1	78% (inactive)
COc1ccccc1CCNC(=O)Cc1c(C)c2ccc(O)cc2oc1=O	57% (inactive)
Cc1ccc(C)c(N(C)C(=O)Cc2c(C(=O)O)[nH]c3ccc(Cl)cc23)c1	40% (active)
C=C(C)Cn1c(SCC(=O)c2ccc(OC)cc2)nc2sc3c(c2c1=O)CCCC3	75% (inactive)
CCCc1noc2c1C1=NNC(=O)C1C(C)(C)C2 (stereo unspecified)	76% (inactive)
O=C(NCc1cccn1Cc1ccccc1)Nc1ccc(Br)cc1F	66% (inactive)

SMILES	survival
CCOc1ccc(NC(=O)c2cc3c(n(-c4ccc(OC)cc4)c2=O)CC(C)(C)CC3=O)cc1	60% (inactive)
Cc1ccc(NC(=O)CSc2nc3c(oc4ccccc43)c(=O)n2Cc2ccco2)cc1	70% (inactive)
Cc1oc(-c2ccc(Cl)cc2)nc1CS(=O)CC(=O)N1CCN(c2cccc(C(F)(F)F)c2)CC1 (stereo unspecified)	99% (inactive)
CC(C)c1ccc(NC(=O)CSC2=Nc3ccccc3C3=NC(CCC(=O)NC4CCCCC4)C(=O)N23)cc1 (stereo unspecified)	88% (inactive)
CCOC(=O)CNC(=O)Nc1cc(C(=O)NCc2ccccc2OC)ccc1N1CCCC1	80% (inactive)
Cc1n[nH]c(C)c1S(=O)(=O)N(CC(=O)Nc1ccc(C(F)(F)F)cc1)c1ccc(C(C)C)cc1	46% (active)
CCn1c(=O)n(CC)c2cc(N3CCCC3)c(NC(=O)Nc3cc(C)cc(C)c3)cc21	91% (inactive)
CCNC(=S)N1CCC(C(=O)c2ccc(Cl)cc2)CC1	84% (inactive)
COc1ccc(-c2cc(C(F)(F)F)n3nc(C(=O)Nc4cc(Cl)cc(Cl)c4)cc3n2)cc1	86% (inactive)
CCOC(=O)c1cccc(NC(=O)c2ccc3c(c2)nnn3CC)c1	66% (inactive)
COc1cc(OC)cc(C(=O)Nc2ccc(-c3nc4ccccc4s3)c(C)c2)c1	117% (inactive)
CCOc1ccccc1N1CC(c2nc3ccccc3n2CCOc2ccccc2OC)CC1=O (stereo unspecified)	95% (inactive)
CCc1ccccc1NC(=O)CSc1nncn2c1cc1oc(C)cc12	62% (inactive)
COc1cccc(-c2nnc(SCC(=O)N3CCCCC3)o2)c1	98% (inactive)
CCOc1cccc(NC(=O)C2CC(=O)N(CC)C(=Nc3ccc(F)cc3)S2)c1 (stereo unspecified)	17% (active)
CC1CCCc2sc3nc(SCC(=O)c4ccc(Br)cc4)nc(N)c3c21 (stereo unspecified)	42% (inactive)
COc1ccc(CNC(=O)CSCc2cnn(-c3ccccc3)c2-n2cccc2)cc1OC	106% (inactive)
CS(=O)(=O)N1CCc2cc(C(=O)Nc3cccc(F)c3)ccc21	68% (inactive)
Cc1cc(C(C)(C)C)oc1C(=O)N(CC(=O)NC1CCCC1)c1ccc(F)cc1	77% (inactive)
Cc1cccc(-c2nc3c4ccccc4nc(N4CCN(c5cccc(Cl)c5)CC4)n3n2)c1	71% (inactive)
CN(c1ncnc2onc(-c3cccc(Cl)c3)c12)C1CCCCC1	-17% (active)
CCN(CC)CCCNC(=O)CSc1nc2nc(C)c(Cc3ccccc3C)c(C)n2n1	75% (inactive)
Cc1cc2nc(-c3ccc(OCc4ccccc4F)cc3)cc(C(F)(F)F)n2n1	45% (active)
Cc1ccc(-n2c3c(cc(C(=O)Nc4ccccc4C(N)=O)c2=O)C(=O)CC(C)(C)C3)cc1	49% (inactive)

SMILES	survival
Cc1cc(C)cc(NC(=O)c2ccc3c(c2)nnn3C2CCCC2)c1	128% (inactive)
Cn1cnc2c(=O)oc3ccc(S(=O)(=O)N4CCN(c5cccc(C(F)(F)F)c5)CC4)cc3c21	108% (inactive)
CCOC(=O)c1cnc2c(C)cc(C)cc2c1Nc1cccc(C(=O)O)c1	5% (active)
COc1cccc(CNC(=O)c2cc(S(=O)(=O)N3CCCCC3)cn2C)c1	0% (active)
CC(C)NC(=O)c1nc2ccccc2s1	88% (inactive)
CCOC(=O)C(Cc1ccccc1)NC(=O)Cn1nnc(-c2ccc(C)cc2)n1 (stereo unspecified)	59% (inactive)
CCc1ccc(NC(=O)C(=O)NCCc2sc(-c3ccc(OC)c(OC)c3)nc2C)cc1	78% (inactive)
CCc1ccc(NC(=O)CC2C(=O)NCCN2C(=O)c2ccccc2OC)cc1 (stereo unspecified)	109% (inactive)
Cc1c(Cl)cccc1-n1ncc(C(=O)NC2CCCC2)c1C1CCN(C(=O)OC(C)(C)C)CC1	102% (inactive)
Cc1c(C(=O)NCc2ccc(Cl)cc2)sc2nc3n(c(=O)c12)CCCC3	95% (inactive)
Cc1noc(NS(=O)(=O)c2ccc(NC(=O)c3ccc(Br)cc3)cc2)c1C	74% (inactive)
CCCCNC(=O)Cn1ncc2c(C)n(Cc3cccc(Cl)c3)c(C)c2c1=O	93% (inactive)
CCOc1ccc(-c2cn3c(n2)sc2cc(C(=O)NCCCc4ccccc4)ccc23)cc1	72% (inactive)
Cc1ccc2nc(N(Cc3cccnc3)C(=O)c3ccc4c(c3)OCCO4)sc2c1	70% (inactive)
CCCCn1cc2c(c1-c1ccc(Br)cc1)c(=O)n(C)c(=O)n2C	58% (inactive)
O=C(C1CCN(c2ncnc3c2nc2n3CCCCC2)CC1)N1CCN(c2ccccc2)CC1	72% (inactive)
O=C(NCc1cccc(Cl)c1)c1ccc2c(Cl)c3c(nc2c1)CCCC3	48% (inactive)
COc1ccc2c(c1)CCc1c(C(=O)Nc3ccccc3C(F)(F)F)noc1-2	143% (inactive)
CSc1cccc(NS(=O)(=O)c2ccc3[nH]cc(C(=O)N4CCCCCC4)c(=O)c3c2)c1	82% (inactive)
CCN(CC)c1ccc2cc(-c3nnc(-c4cccc(Cl)c4)o3)c(=O)oc2c1	69% (inactive)
COc1ccc(-c2nc3sc(CCNC(=O)C(=O)Nc4ccc(OC)c(OC)c4)c(C)n3n2)cc1	84% (inactive)
CC(C)CCn1c(=O)c2cccnc2n(CC(=O)Nc2ccccc2)c1=O	72% (inactive)
CCN(C(=O)Cn1c(=O)n(-c2ccccc2)c(=O)c2ccc(C(=O)NCc3ccc4c(c3)OCO4)cc21)c1cccc(C)c1	84% (inactive)
Cc1ccc2nc(NC(=O)CSc3nccn3Cc3ccc(Cl)cc3)sc2c1	96% (inactive)

SMILES	survival
COc1ccc(/C=C(\C#N)c2nc(-c3cc(Cl)ccc3OC)cs2)cc1	91% (inactive)
O=C(CSc1ncc2c(n1)-c1ccccc1N(Cc1ccc(F)cc1)S2(=O)=O)NCc1ccccc1	87% (inactive)
O=C(c1cn(CCOc2ccccc2F)c2ccccc12)C1CCCCC1	-2% (active)
O=C(Cn1cc(C(=O)c2ccco2)c2ccccc21)Nc1ccccc1	41% (active) and 47% (inactive)
COc1cc(NC(=O)N2CCC3(CC2)Nc2ccccc2-n2cccc23)cc(OC)c1OC	101% (inactive)
O=C(Nc1cccc(NC(=O)c2ccccc2F)c1)c1ccccc1	77% (inactive)
Cc1ccc(NC(=O)CCCn2c(=O)c3cccn3c3cccnc32)c(C)c1	87% (inactive)
Cc1cccc(NS(=O)(=O)c2ccc3[nH]c(=O)[nH]c3c2)c1C	78% (inactive)
COc1cc(OC)c(N(C)C(=O)Cn2ncc3c([nH]c4ccccc43)c2=O)cc1Cl	91% (inactive)
COCCNC(=O)C(=O)Nc1c2c(nn1-c1ccccc1)CS(=O)(=O)C2	92% (inactive)
CC1CCN(S(=O)(=O)c2ccc3c(c2)oc(=O)n3CC(=O)O)CC1	0% (active)
CCOc1ccc(NC(=O)C2CCN(C(=O)N3CC(C)Oc4ccc(Cl)cc43)CC2)cc1 (stereo unspecified)	100% (inactive)
COc1ccc(-c2[nH]c(-c3ccc(F)cc3)nc2SCC(=O)Nc2ccc(OC)c(OC)c2)cc1	53% (inactive)
CCOC(=O)c1c(Nc2ccc(F)cc2)nnc(-c2ccccc2)c1-c1ccccc1	-3% (active)
Cc1ccc2oc(-c3ccc(Cl)cc3)c(O)c(=O)c2c1	72% (inactive)
Cc1ccccc1C(=O)Nc1sc2c(c1C(=O)N1CCC(C)CC1)CCC(C)C2 (stereo unspecified)	-3% (active)
O=S(=O)(c1ccccc1)c1nc(-c2ccc(Cl)cc2Cl)oc1N1CCCCCC1	49% (inactive)
CN(C)c1ccc(-c2nc(-c3ccco3)no2)cc1[N+](=O)[O-]	52% (inactive)
COc1ccc(CN2CCc3nc(N4CCN(c5ccc(F)cc5)CC4)ncc3C2)c(OC)c1OC	119% (inactive)
CCOC(=O)c1c(-c2ccccc2)oc2cc(Br)c(OCc3ccccc3)cc12	36% (active)
COc1cccc(-c2ccc3c(N)c(C(=O)c4ccc(Br)cc4)sc3n2)c1	28% (active)
CCCCCSc1nnc2c(n1)OC(c1ccc(C)s1)N(C(C)=O)c1ccccc1-2 (stereo unspecified)	45% (active)
CCn1c(C(=O)Nc2ccc(C)cc2C)cc2sc(Cl)cc21	58% (inactive)
CCOC(=O)c1c(NC(=O)CC)sc(C(=O)OC)c1C	75% (inactive)
